In PubChem BioAssay (NCATS):
Where “and” joins values, the source holds several entries; their conditions need not be identical. Equal entries are not always repeated. Results filed as inconclusive are left out. Where a call stands in place of a potency, no number is given. Where a structure was tested more than once in an assay, its records may differ in their call. Calls of active or inactive are those of the source. The call rests on the fitted dose curve; in most records, active means well fitted curve in the direction sought with a large enough effect; inconclusive means small, poorly fitted or top-dose-only effect, or another doubt; inactive means no such curve, though single readings can be large; an effect the other way counts as inactive or inconclusive. Positions of bridges follow the written chain, without caps; N, C: chain ends. Non-standard residues stand in square brackets, D forms with d. Residues, ends and D or L forms follow the SMILES beside them. ξ: configuration not given here. *: point of attachment. Octanoyl(6-Me) = CCC(C)CCCCC(=O)*; ξThr(3R) = C[C@@H](O)C(N)C(=O)O; dDab = NCC[C@@H](N)C(=O)O; Dab = NCC[C@H](N)C(=O)O; Nva = CCC[C@H](N)C(=O)O; Cbz = O=C(OCc1ccccc1)*

Experiments:
[1] = biological target: Phospholipid hydroperoxide glutathione peroxidase GPX4 (Homo sapiens) (UniProt P36969); assay: Primary qHTS Assay for Inhibitors of Recombinant Selenoprotein Glutathione Peroxidase 4 (GPX4) (AID 1845192); further: nearly all actives have a fitted effect of over 65% in size
In short: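 qHTS, GR-coupled: GPX4 200 nM + cpd 30 min RT → GSH 1 mM, NADPH 0.5 mM, GR 100 nM → CHP 0.5 mM start; fluor 340/450 at t0 and t15 min; no-enzyme wells as control.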

[2] = Quantitative High-Throughput drug screen in 47 multiple myeloma cell lines against the NCATS MIPE library collection: FR4_PLB cell viability assay (AID 1918924; further: nearly all actives have a fitted effect of over 35% in size)
In short: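 Relative luminescence from CellTiter-Glo served as the viability signal, referenced to DMSO-treated (100%) and cell-free medium (0%) controls. Treatment lasted 48 hours at 37C with 500 cells per well.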

[3] = Quantitative High-Throughput drug screen in 47 multiple myeloma cell lines against the NCATS MIPE library collection: Delta47_JCRB cell viability assay (AID 1918925; further: nearly all actives have a fitted effect of over 45% in size)
In short: (§1)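 Primary qHTS used for cherry-picking: cells at 500/well, library compounds for 48 h (37C, 5% CO2), luminescent ATP assay.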

[4] = Quantitative High-Throughput drug screen in 47 multiple myeloma cell lines against the NCATS MIPE library collection: EJM_DSMZ cell viability assay (AID 1918926; further: nearly all actives have a fitted effect of over 30% in size)
In short: as §1

[5] = Quantitative High-Throughput drug screen in 47 multiple myeloma cell lines against the NCATS MIPE library collection: AMO1_DSMZ cell viability assay (AID 1918927; further: nearly all actives have a fitted effect of over 30% in size)
In short: as §1

[6] = Quantitative High-Throughput drug screen in 47 multiple myeloma cell lines against the NCATS MIPE library collection: ARP1_JJKsccF8 cell viability assay (AID 1918928; further: nearly all actives have a fitted effect of over 40% in size)
In short: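 Viability screen: myeloma cells (500/well) incubated 48 h at 37 °C, humidified 5% CO2, with pinned library compounds; CellTiter-Glo added, luminescence read; DMSO wells set 100%, medium-only wells 0%.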
Potency means the concentration at half of the fitted maximal effect.

Chain of Phospholipid hydroperoxide glutathione peroxidase GPX4 (Homo sapiens) (P36969 whole entry, looked up): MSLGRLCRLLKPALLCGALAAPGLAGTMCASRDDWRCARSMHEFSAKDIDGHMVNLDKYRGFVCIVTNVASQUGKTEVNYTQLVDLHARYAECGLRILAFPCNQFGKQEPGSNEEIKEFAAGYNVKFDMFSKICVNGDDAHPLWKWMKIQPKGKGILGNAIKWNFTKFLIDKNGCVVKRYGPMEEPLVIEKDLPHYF

| SMILES | Potency [1] | Potency [2] | Potency [3] | Potency [4] | Potency [5] | Potency [6] |
| --- | --- | --- | --- | --- | --- | --- |
| CCOC(=O)C1=C(C)NC(=S)NC1c1cccc(O)c1 (configuration not stated) | inactive | 18.7 nM (active) | 16.6 nM (active) | 46.9 nM (active) | 662 nM (active) | 105 nM (active) |
| Cc1cnc(NC(=O)Nc2cc(Br)c(C)cc2OC[C@@H]2CNCCO2)cn1 | inactive | 590 nM (active) | 5260 nM (active) | 3720 nM (active) |  | 13200 nM (active) |
| COc1cc(C)c(Sc2cnc(NC(=O)c3ccc(CNC(C)C(C)(C)C)cc3)s2)cc1C(=O)N1CCN(C(C)=O)CC1 (configuration not stated) | inactive | 20900 nM (active) | 2090 nM (active) | 18700 nM (active) | 5260 nM (active) | 16600 nM (active) |
| COC[C@H](NC(=O)c1cnc(C)s1)C(=O)N[C@@H](COC)C(=O)N[C@@H](Cc1ccccc1)C(=O)[C@@]1(C)CO1 | inactive | 46.9 nM (active) | 37.2 nM (active) |  | 26.4 nM (active) | 74.3 nM (active) |
| O=C(NC1CC1)c1cccc(-c2ccc3c(NC(=O)C4CC4)n[nH]c3c2)c1 | inactive | 2090 nM (active) | 7430 nM (active) |  |  | 14800 nM (active) |
| C[C@@H]1CC[C@@]2(OC1)OC1CC3C4CC=C5CC(O)CCC5(C)C4CCC3(C)C1[C@@H]2C (some centres not stated) | inactive | inactive | inactive | inactive | inactive | inactive |
| CCCNS(=O)(=O)Nc1ncnc(OCCOc2ncc(Br)cn2)c1-c1ccc(Br)cc1 | inactive | inactive | 2640 nM (active) |  |  | inactive |
| N#Cc1c(NC(=O)c2cccc3ccccc23)sc2c1CCCC2 | inactive | 209 nM (active) | 418 nM (active) |  | 118 nM (active) | 418 nM (active) |
| COc1ccc([C@@H]2CNC(=O)C2)cc1OC1CCCC1 | inactive | inactive | 3720 nM (active) | inactive | inactive | inactive |
| CCC(C(=O)O)C1CCC(C)C(C(C)C(O)C(C)C(=O)C(CC)C2OC3(C=CC(O)[C@@]4(CC[C@](C)(C5CC[C@@](O)(CC)C(C)O5)O4)O3)C(C)CC2C)O1 (some centres not stated) | inactive | 16600 nM (active) | 4690 nM (active) | 5900 nM (active) | 132 nM (active) | 1870 nM (active) |
| CN(C)c1ccc(C(=O)NCCCCCCC(=O)NO)cc1 | inactive | 132 nM (active) | 590 nM (active) |  | 235 nM (active) |  |
| CCCc1nc(C(C)(C)O)c(C(=O)O)n1Cc1ccc(-c2ccccc2-c2nn[nH]n2)cc1 | inactive and 17.8 µM (active) | inactive | inactive |  | inactive | inactive |
| COc1cc2c(cc1OC)[C@@H]1C(=O)c3ccc4c(c3O[C@@H]1CO2)C=CC(C)(C)O4 | inactive | 4180 nM (active) | 10.5 nM (active) |  | 93.5 nM (active) |  |
| C=Cc1c(C)c2cc3nc(cc4[nH]c(cc5nc(cc1[nH]2)C(C)=C5CCC(=O)O)c(CCC(=O)OC)c4C)[C@@]1(C)C3=CC=C(C(=O)OC)[C@H]1C(=O)OC | inactive | 662 nM (active) | 132 nM (active) |  | 93.5 nM (active) | 743 nM (active) |
| COc1ccc(Nc2cc(-c3cnc(N)nc3)nc(N3CCOCC3)n2)cn1 | inactive | 4180 nM (active) | 1480 nM (active) |  | 3720 nM (active) | 469 nM (active) |
| O=[N+]([O-])c1cn2c(n1)OC[C@@H](OCc1ccc(OC(F)(F)F)cc1)C2 | inactive | inactive | inactive | inactive |  | inactive |
| O=C(O)CCCCC(CCSCc1ccccc1)SCc1ccccc1 (configuration not stated) | 20200 nM (active) | inactive | inactive | inactive |  | inactive |
| O=C(CCCCCCC(=O)Nc1cccnc1)NO | inactive | 2350 nM (active) | 2960 nM (active) | 7430 nM (active) | 2350 nM (active) | 2350 nM (active) |
| CC(C)C[C@H](NC(=O)CNC(=O)c1cc(Cl)ccc1Cl)B1OC(=O)CC(CC(=O)O)(C(=O)O)O1 (some centres not stated) | inactive | 41.8 nM (active) | 33.2 nM (active) | 83.3 nM (active) | 23.5 nM (active) | 33.2 nM (active) |
| CCC[C@@H](C=O)NC(=O)[C@H](CC(C)C)NC(=O)[C@H](CC(C)C)NC(=O)OCc1ccccc1 (Cbz-Leu-Leu-[Nva]-aldehyde) | inactive | 833 nM (active) | 332 nM (active) |  | 296 nM (active) |  |

| SMILES | Potency [1] | Potency [2] | Potency [3] | Potency [4] | Potency [5] | Potency [6] |
| --- | --- | --- | --- | --- | --- | --- |
| Cn1cnc(=N)c2[nH]cnc21 | inactive | 148 nM (active) | 132 nM (active) |  | 83.3 nM (active) | 118 nM (active) |
| NC(=O)Nc1cc(-c2ccc(CN3CCOCC3)cc2)sc1C(N)=O | inactive | 18700 nM (active) | 2090 nM (active) |  | 2960 nM (active) | 18700 nM (active) |
| C=C(C)[C@@H]1CC[C@]2(C(=O)O)CC[C@]3(C)[C@H](CC[C@@H]4[C@@]5(C)CC[C@H](O)C(C)(C)[C@@H]5CC[C@]43C)[C@@H]12 | inactive | inactive | inactive |  | inactive | inactive |
| CCS(=O)(=O)Nc1ccc2[nH]c(O)c(C(=Nc3ccc(CN4CCCCC4)cc3)c3ccccc3)c2c1 | inactive | 18700 nM (active) | 52.6 nM (active) | 6620 nM (active) | 148 nM (active) | 743 nM (active) |
| CCC(C)CCCCC(=O)N[C@@H](CCN)C(=O)NC(C(=O)N[C@H](CCN)C(=O)N[C@@H]1CCNC(=O)C([C@@H](C)O)NC(=O)[C@@H](CCN)NC(=O)[C@@H](CCN)NC(=O)[C@@H](CC(C)C)NC(=O)[C@H](Cc2ccccc2)NC(=O)[C@H](CCN)NC1=O)[C@@H](C)O (stereo partly drawn) ({Octanoyl(6-Me)}-[Dab][ξThr(3R)][dDab][dDab][Dab]F[dL][dDab][dDab][ξThr(3R)]; lactam 4-C) | inactive | inactive | inactive | inactive | inactive | inactive |
| CCOC(=O)C=C[C@H](C[C@@H]1CCNC1=O)NC(=O)[C@@H](CC(=O)[C@@H](NC(=O)c1cc(C)on1)C(C)C)Cc1ccc(F)cc1 | inactive | inactive | inactive | inactive |  | inactive |
| CCc1c(O)cc(O)c(C(=O)c2ccc(OCCN3CCOCC3)c(OC)c2)c1CC(=O)N(CCOC)CCOC | inactive | 1180 nM (active) | 1660 nM (active) |  | inactive | 1480 nM (active) |
| COc1cc(OC)c(NC(=O)Nc2cc(C)on2)cc1Cl | inactive | inactive | inactive |  | inactive | inactive |
| C[C@H](NC(=O)[C@@H](O)c1cc(F)cc(F)c1)C(=O)N[C@@H]1C(=O)N(C)c2ccccc2-c2ccccc21 | inactive | inactive |  | inactive | inactive | inactive |
| C#Cc1cccc(Nc2ncnc3cc(OCCOC)c(OCCO)cc23)c1 | inactive | 7430 nM (active) | 1050 nM (active) |  | 2350 nM (active) |  |
| C[C@H](O)[C@@H]1C(=O)N2C(C(=O)O)=C(S[C@@H]3CN[C@H](CNS(N)(=O)=O)C3)[C@@H](C)[C@@H]12 | inactive | inactive | inactive | inactive |  | inactive |
| Cc1ccc2nc(NCCN)c3ncc(C)n3c2c1 | 22700 nM (active) | 3320 nM (active) | 5900 nM (active) | 1480 nM (active) | 8330 nM (active) | 8330 nM (active) |
| CC(C)[C@H](CO)Nc1nc(Nc2cccc(Cl)c2)c2ncn(C(C)C)c2n1 | inactive | 16600 nM (active) | 18700 nM (active) |  | inactive | 23500 nM (active) |
| CC(=O)O[C@H]1C[C@@H]2CC[C@H]3[C@H]4C[C@H]([N+]5(C)CCCCC5)[C@@H](OC(C)=O)[C@@]4(C)CC[C@@H]3[C@@]2(C)C[C@H]1[N+]1(C)CCCCC1 | inactive | inactive | inactive | inactive |  | inactive |
| Oc1cc2c(cc1O)C1c3ccc(O)c(O)c3OCC1(O)C2 (configuration not stated) | inactive | inactive | inactive | inactive | inactive | inactive |
| COc1cc2ncnc(Nc3cccc(Br)c3)c2cc1OC | inactive | 1320 nM (active) | 1480 nM (active) |  | 3720 nM (active) |  |
| CCN(C(=O)c1c(O)c2c(Cl)cccc2n(C)c1=O)c1ccccc1 | inactive | inactive | inactive | inactive |  | inactive |
| COc1cc(C(C)C)c(Oc2cnc(NC(CO)CO)nc2N)cc1I | inactive | 5260 nM (active) |  | 469 nM (active) | 14800 nM (active) | inactive |
| OC[C@H]1OC(O)C[C@@H](O)[C@H]1O (some centres not stated) | inactive | inactive |  |  |  | inactive |
| O=C(O)CCCCCC(=O)NN=C1CCCC1 | inactive | inactive |  | inactive | inactive | inactive |
